# M1 PAM = human CHRM1 positive allosteric modulation | P11229 | CHO-K1 hM1, Fluo-8 calcium fluorescence, ACh EC20; 0% = ACh EC20, 100% = maximal ACh | activation, % at 3 µM | hit rate 0.088% among 360,000 | AID 588819; in the data active = activation above about 19%, passing the limit was not always enough
# Target sequence (P11229 whole entry, looked up): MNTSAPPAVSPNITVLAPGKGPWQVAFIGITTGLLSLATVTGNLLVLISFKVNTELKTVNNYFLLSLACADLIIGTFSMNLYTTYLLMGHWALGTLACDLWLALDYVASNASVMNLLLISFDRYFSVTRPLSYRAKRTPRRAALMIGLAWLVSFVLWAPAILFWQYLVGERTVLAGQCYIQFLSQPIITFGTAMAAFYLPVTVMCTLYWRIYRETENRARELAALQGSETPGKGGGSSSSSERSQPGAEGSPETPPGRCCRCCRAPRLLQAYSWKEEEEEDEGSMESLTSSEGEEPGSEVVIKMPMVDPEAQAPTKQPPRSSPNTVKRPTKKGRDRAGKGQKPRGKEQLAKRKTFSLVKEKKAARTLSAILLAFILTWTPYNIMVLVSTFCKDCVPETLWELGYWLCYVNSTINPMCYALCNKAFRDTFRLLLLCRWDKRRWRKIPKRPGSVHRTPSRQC
# M1 ag = human M1 muscarinic receptor agonism; P11229; CHO-K1 hM1, Fluo-8 calcium fluorescence, agonist mode; 0% DMSO, 100% acetylcholine EC100; activation, % at 3 µM; hit rate 0.33% among 360,000; AID 588814;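 active = activation above the run's mean compound activation plus 3 SD, cut at about 16% in these data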;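 also: peak over basal fluorescence ratio within a 140 s kinetic read after compound addition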
# CHO-K1 Ca antag = nonselective inhibitor or artifact in parental CHO-K1 cells. hit rate 0.6% among 360,000. inhibition, % at 3 µM. ATP-induced calcium, Fluo-8 fluorescence;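 active = inhibition above a per-plate cutoff, the plate's mean sample inhibition plus 3 SD, cut at about 24% in these data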;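 also: 0% = DMSO plus EC80 ATP and 100% = DMSO alone without ATP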
# CHO-K1 Ca PAM = nonselective activator or artifact in parental CHO-K1 calcium assay. hit rate 0.02% among 360,000. activation, % at 3 µM. ATP EC20, Fluo-8 calcium fluorescence; 0% at ATP EC20, 100% at ATP max. AID 602247;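 active = activation above the run cutoff, the mean activation of all test compounds plus 3 SD, cut at about 40% in these data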;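 also: peak over basal fluorescence ratio in a 140 s read after ATP addition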
# CHRM1 antagonist = blocks human M1 muscarinic receptor | inhibition, % at 3 µM | AID 588852 | hit rate 1.3% among 360,000 | CHO-K1 hM1, Fluo-8 calcium fluorescence, ACh EC80 antagonist | P11229;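 active = percent inhibition above its own plate's cutoff, namely the mean of that plate's compound wells plus 3 SD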;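 also: peak over basal fluorescence ratio during 140 s after agonist addition; 0% = ACh EC80 plus DMSO and 100% = DMSO alone without agonist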
# CHO-K1 Ca ag = M1 agonist counterscreen hit in parental CHO-K1 cells | Fluo-8 calcium fluorescence; scaled to maximal ATP response, vehicle zero | activation, % at 3 µM | hit rate 0.48% among 360,000 | AID 602248; in the data active = activation above about 15%;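 also: untransfected CHO-K1 host cells lacking M1 receptor as counterscreen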
# * hit, by the source's call; . = not tested or not shown. This is a sample that favours compounds with a hit; in the whole collection about 2.3% have one here.
SMILES,M1 PAM,M1 ag,CHO-K1 Ca antag,CHO-K1 Ca PAM,CHRM1 antagonist,CHO-K1 Ca ag
OC(c1cccs1)(c1cccs1)C1C[N+]2(CF)CCC1CC2 (centres undefined),-21.9,-8.5,-4.9,22.2,83.2*,0.5
CCOC(=O)c1ccc(CNC(=O)CCC(=O)O)cc1,9.0,-1.5,-7.1,6.9,-13.6,-0.3
C=CCN1C(=O)/C(=C/c2ccc(O)c(OC)c2)S/C1=N/c1nccs1,-7.5,10.3,24.2*,10.6,23.3,16.9*
CCOc1ccc(NS(=O)(=O)c2ccc(C(=O)NCc3ccccn3)cc2)cc1,0.8,27.9*,1.4,-7.8,8.2,21.1*
O=C(/C=C/c1ccc(Cl)c([N+](=O)[O-])c1)Nc1ccc(NC(=O)c2ccco2)cc1,-2.8,-3.4,12.2,-8.1,1.7,0.6
C[C@H]1CN([C@@H](C)CO)C(=O)c2cccc(NC(=O)Nc3ccc(C(F)(F)F)cc3)c2O[C@H]1CN(C)C,26.5*,6.0,1.5,2.9,-12.9,-0.3
CCC1CCCCN1C(=O)c1cc(COc2ccc(-n3cncn3)cc2)on1 (centres undefined),-5.1,4.4,-4.8,-13.5,5.1,12.4
O=C1c2cccc3cccc(c23)C(=O)N1CCCc1n[nH]c(=S)n1-c1ccccc1,-8.5,0.5,17.2,-10.4,31.1*,0.4
Cn1ncc(Cl)c1C(=O)N1CCN(c2ccc(F)cc2)CC1,13.2,0.6,-6.0,0.8,-6.2,2.1
COc1ccc(CN2CCC(CO)(Cc3cccc(C(F)(F)F)c3)CC2)cc1Cn1cccn1,-17.7,-1.5,-6.6,10.1,23.4*,7.8
O=C(CCS(=O)(=O)c1ccc(Br)cc1)Nc1ccc(Br)cc1F,5.0,-5.3,2.0,3.5,-9.1,-0.1
COc1ccc(C2CC=C(C(C)=O)CN2S(=O)(=O)c2ccc(Cl)cc2)cc1 (centres undefined),-9.7,-8.2,5.2,11.8,10.0,3.5
CCc1[nH]nc(C(=O)NC2CCCN(Cc3ccccc3F)C2)c1C (centres undefined),-13.5,-4.8,-0.8,-9.0,40.3*,0.5
O=C(C1COc2ccccc2O1)N1CCN(c2ccc(C(F)(F)F)cn2)CC1 (centres undefined),4.1,-1.5,5.4,12.0,-3.2,24.0*
CC(NC(=O)c1ccc(Cl)c(S(=O)(=O)N2CCCCCC2)c1)c1cccnc1 (centres undefined),-27.2,-7.0,-10.3,3.9,37.1*,3.2
CC(C)(O)C#Cc1ccc(CN2CCN(C3CCCC3)C(CCO)C2)cc1 (centres undefined),-22.2,-7.2,-19.4,11.9,52.6*,3.0
CCN(CC)CCOC(=O)C12CC3CC(CC(C3)C1)C2,-21.2,-5.3,-7.8,8.1,40.8*,0.8
CC(=O)Nc1cccc(Oc2nc(NCCN(C)C)nc3ccsc23)c1,0.8,-5.8,-17.5,-2.0,-10.2,0.1
Cc1occc1C(=O)N1CCCC(N2CCN(c3cccc(Cl)c3)CC2)C1 (centres undefined),-8.9,-6.5,1.8,-4.7,24.1,0.0
O=C(Nc1cccnc1)c1cn(-c2ccccc2)nc1-c1cccs1,-9.4,-1.4,-5.4,5.5,5.6,4.9
CCCCc1ncc(CN2CCC(n3nccc3NC(=O)c3ccccc3Cl)CC2)[nH]1,-20.1,-7.3,6.6,-10.4,28.9,0.1
Cc1cc(-c2ccccc2)nc(SCC(=O)N2CCCC2)n1,12.6,-7.3,-11.9,17.7,-7.9,0.9
COc1ccc(NC(=O)CSCC(=O)N2c3ccccc3CCc3ccccc32)cc1,6.6,-9.8,3.8,16.9,-7.4,19.0*
CSCCC(NS(=O)(=O)c1cccc(C(F)(F)F)c1)C(=O)N(C)Cc1ccc2c(c1)OCCO2 (centres undefined),-14.4,-1.2,11.2,-14.8,37.9*,5.0
COc1cccc(C(c2nnnn2C2CCCCC2)N2CCN(C/C=C/c3ccccc3)CC2)c1OC (centres undefined),-20.8,-5.7,9.0,1.2,11.9,-0.9
SMILES,M1 PAM,M1 ag,CHO-K1 Ca antag,CHO-K1 Ca PAM,CHRM1 antagonist,CHO-K1 Ca ag
Cn1c(/C(C#N)=C/c2ccc(-c3ccc(S(N)(=O)=O)cc3)o2)nc2ccccc21,-14.9,1.1,17.5,14.1,30.0,21.7*
O=C(O)CCc1nc2cc(C(F)(F)F)ccc2n(Cc2ccccc2)c1=O,4.3,-2.3,-13.2,-0.4,2.0,0.5
O=C1C2C(C(=O)N1CCN1CCN(Cc3ccc([N+](=O)[O-])cc3)CC1)[C@H]1C=C[C@@H]2C1 (some centres undefined),2.5,1.0,-3.4,-5.0,-13.3,2.2
Cc1onc(-c2ccccc2)c1C(=O)NNC(=S)NC(=O)/C=C/c1ccccc1,-10.3,40.4*,-7.5,5.8,4.6,21.0*
O=[N+]([O-])c1ccc(NN=C2CC3CCC2C3)c([N+](=O)[O-])c1 (centres undefined),-22.5,-5.9,13.0,1.6,38.6*,8.1
O=C(Nc1cc(S(=O)(=O)N2CCCCC2)ccc1Oc1ccccc1)C1=COCCO1,-0.6,-3.1,1.2,-8.4,-2.7,-0.3
Cc1cccc(S(=O)(=O)NC(Cc2c[nH]c3ccccc23)C(=O)O)c1 (centres undefined),-3.2,-5.4,-6.5,20.0,3.4,-0.1
O=C(COc1ccccc1)NC(=S)Nc1cccc2cc(O)ccc12,9.9,18.7*,3.6,9.8,-3.8,10.6
COc1ccc(S(=O)(=O)N2CCOCC2)cc1Br,8.8,-5.8,-8.1,18.3,-0.4,4.0
N#CNC(=Nc1ccccc1)SCc1ccc(C(=O)O)cc1,6.9,-0.5,12.7,-10.0,0.2,-0.1
CN1OC[C@@H]2CN(S(=O)(=O)c3ccccc3)[C@H](c3ccc(-n4ccnc4)cc3)C[C@@H]21,3.7,-7.5,2.7,17.6,-4.3,0.9
NCC1CC2c3ccccc3C1c1ccccc12 (centres undefined),-16.8,-8.9,-2.4,1.0,27.9*,2.1
CCN(CC)CCn1c2ccccc2c2nc3ccccc3nc21,-4.8,-8.1,-6.2,7.2,-1.3,2.1
CC(C)CCN1C(Nc2ccccc2)=NC[C@@H]1CC(C)C,-2.1,-12.6,-7.3,-5.1,4.9,0.8
Cc1cn([C@H]2C[C@H](O)[C@@H](CNS(=O)(=O)N3CCCC3)O2)c(=O)[nH]c1=O,-3.6,-1.5,19.6,-1.0,-1.6,0.1
O=[N+]([O-])c1ccccc1S(=O)(=O)Nc1cccc(-c2ccc3nncn3n2)c1,-3.8,-7.4,-5.1,15.5,0.0,3.0
C(=C\c1ccccc1)/CN1CCN(Cc2nc(Cc3ccccc3)no2)CC1,-30.7,-11.6,6.1,15.6,42.8*,0.2
CCOc1ccc(-c2c(C(=O)N/N=C/c3ccc(O)cc3)nnn2-c2nonc2N)cc1,10.1,-0.4,-3.1,19.2,-3.8,0.9
O=C(Nc1ccccc1)c1cc(C2CCCN(C(=O)c3cccs3)C2)on1 (centres undefined),1.2,-7.7,24.4*,-9.3,-8.3,0.2

# High-throughput results (PubChem)
